ssDAF-12 act: S. stercoralis DAF-12 nuclear receptor activators, primary screen, cell-based, luminescence, HEK293, GRIP1 co-expression, lit1-tk-luc. Nuclear hormone receptor DAF-12 (Strongyloides stercoralis). HEK293 ssDAF-12/GRIP1 lit1-tk-luc reporter; % of 3 µM dafachronic acid response. activation, % at 6.8 µM. 370,000 compounds, 1% hits. AID 652126, 2013;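 active = activation above the mean over all tested compounds plus 3 SD, cut at about 0.9% in these data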
DAX1 inh-1: DAX1 (NR0B1) inhibitors on StAR promoter, primary screen, cell-based, luminescence, SF-1 (NR5A1), full-length DAX-1 | HEK293T StAR-luciferase reporter, SF-1/DAX-1 repression relief | AID 652010, 2013 | inhibition, % at 6.8 µM | 370,000 compounds, 1.1% hits;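 active = inhibition above the mean over all tested compounds plus 3 SD, cut at about 3.6% in these data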;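 also: higher inhibition means more luminescence from relief of DAX-1 repression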
PolyA inhibitor: polyadenylation inhibitors in yeast reporter cells, primary screen, luminescence, S. cerevisiae | S. cerevisiae SKY197-pL101 polyadenylation reporter, beta-gal luminescence; efflux-impaired pdr1/pdr3 knockout yeast; score 100 = 6 SD above DMSO | AID 1875, 2009 | activity score, % at 12 µM | 300,000 compounds, 0.02% hits;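 active = lowest replicate activity score at least 50, where 100 means six control SD above control mean; inconclusive = lowest score under 50 but half or more replicates reach 50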;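 also: yeast exposed to compound for 9 h at 30 °C; higher score means more reporter readthrough which indicates perturbed polyadenylation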
hcDAF-12 act: H. contortus DAF-12 nuclear receptor activators, primary screen, cell-based, luminescence, HEK293, lit1-tk-luc reporter; HEK293 hcDAF-12 lit1-tk-luc reporter; 0% DMSO, 100% Δ7-dafachronic acid; activation, % at 6.8 µM; 370,000 compounds, 1.4% hits;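 active = activation above the mean of all tested compounds plus 3 SD, cut at about 5.5% in these data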
DAX1 inh-2: DAX1 (NR0B1) inhibitors, primary screen, cell-based, HEK293, Gal4-DAX1, luciferase luminescence; inhibition, % at 6.75 µM; Nuclear receptor subfamily 0 group B member 1 (Homo sapiens), P51843; AID 504766, 2011; HEK293 Gal4-DAX1 luciferase reporter; 340,000 compounds, 0.99% hits;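 active = inhibition above the mean over all tested compounds plus 3 SD, cut at about 4.2% in these data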;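 also: inhibition shows as a rise in luminescence from relieved DAX1 repression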
hgDAF-12 ag: H. glycines DAF-12 receptor agonists, primary screen, cell-based, luminescence, HEK293, GAL4 fusion, UAS-luciferase; Nuclear hormone receptor DAF-12 (Heterodera glycines), GAL4 fusion; 370,000 compounds, 1.8% hits; HEK293 GAL4-hgDAF12 UAS-luciferase reporter, agonist luminescence; normalized to butyrate control; activation, % at 6.8 µM; AID 687014, 2013;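 active = activation above a cutoff set at the mean of all screened compounds plus 3 SD, cut at about 10% in these data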
hgDAF12 ag: H. glycines DAF-12 receptor agonists, confirmation, cell-based, luminescence, HEK293, GAL4-LBD fusion. activation, % at 6.8 µM. HEK293 GAL4-hgDAF12 luciferase reporter, agonist mode; percent of butyrate response. shares compounds with hgDAF-12 ag. 3,300 compounds, 80% hits;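 active = mean activation over triplicate wells above the hit cutoff derived from the earlier primary screen, cut at about 11% in these data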
LXR ag 2: LXR agonists, Gal4 luciferase reporter, confirmation, counter-screen for hgDAF-12 agonist project, cell-based, luminescence, HEK293, H. glycines campaign; shares compounds with hgDAF-12 ag; 24 h; activation, % at 6.8 µM; 3,300 tested, under 10 active; AID 743051, 2013;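 active = mean activation of the triplicate above a set limit carried over from the primary screen, none filed active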
Target sequence (P55055 whole entry, looked up, the tested form may be a part): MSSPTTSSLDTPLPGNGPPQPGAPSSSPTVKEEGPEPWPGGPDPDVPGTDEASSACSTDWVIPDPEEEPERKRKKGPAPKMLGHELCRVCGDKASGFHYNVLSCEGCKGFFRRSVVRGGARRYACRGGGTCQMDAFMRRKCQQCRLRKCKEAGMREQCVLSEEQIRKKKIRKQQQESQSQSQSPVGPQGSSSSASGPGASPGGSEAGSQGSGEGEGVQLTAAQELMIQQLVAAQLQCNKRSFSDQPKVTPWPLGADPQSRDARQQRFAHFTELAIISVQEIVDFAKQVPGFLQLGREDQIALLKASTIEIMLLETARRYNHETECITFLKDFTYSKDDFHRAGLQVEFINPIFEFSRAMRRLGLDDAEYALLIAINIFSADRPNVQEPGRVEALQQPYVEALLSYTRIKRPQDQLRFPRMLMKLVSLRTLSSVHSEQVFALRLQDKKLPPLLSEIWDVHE
Numbers stand for hits; n = inactive; u = inconclusive; x = no result given. Shown are actives, neighbours in structure and some others; about 4.1% of the full set was active somewhere.

SMILES | ssDAF-12 act | DAX1 inh-1 | PolyA inhibitor | hcDAF-12 act | DAX1 inh-2 | hgDAF-12 ag | hgDAF12 ag | LXR ag 2
COCCCN1C(=O)C(CC(=O)NCC2CCCCC2)CC(C(=O)N(C)C)=C1C (centres undefined) | n | n | x | n | n | n | x | x
COc1cccc2cc(-c3nc4ccccc4[nH]3)c(=O)oc12 | 1.1 | n | n | n | n | 15 | 17 | n
CCOc1ccc2nc(NC(=O)Nc3ccccc3)sc2c1 | n | n | n | n | 4.5 | 15 | 16 | n
CCCC(=O)N(Cc1cc(=O)[nH]c2ccccc12)c1ccc(C)cc1 | n | n | n | n | n | n | x | x
Fc1ccc2nc(Nc3ccccc3)sc2c1 | n | n | n | n | n | 19 | 14 | n
O=C(NC1=NCCS1)c1ccc(Br)s1 | n | 3.8 | n | 6.0 | n | 14 | 13 | n
S=c1[nH]nc(-c2cc3c(s2)-c2ccccc2CC3)o1 | n | n | n | n | n | n | x | x
CN(CC1CCCN(CCc2ccccc2F)C1)C(=O)c1ccoc1 (centres undefined) | n | n | n | n | n | n | x | x
OCCOCCNc1ncnc2c1cnn2-c1ccc(Cl)cc1 | n | 4.5 | n | n | n | 15 | 17 | n
COC(=O)C1=CC(=O)C=C(OC)[C@@]12Oc1cc(C)cc(OC)c1C2=O | n | n | x | n | x | n | x | x
O=C(Nc1nc2c(Br)cccc2s1)c1ccc2c(c1)OCCO2 | n | x | x | n | x | 15 | n | n
Cc1ccc(-c2cc(C(=O)NCC3CCCO3)no2)cc1 (centres undefined) | n | n | n | n | n | 14 | 13 | n
O=C(NC(=S)Nc1cccc([N+](=O)[O-])c1)c1ccccc1 | n | n | n | n | x | n | x | x
C/C(=N\Nc1ccc([N+](=O)[O-])cc1)c1ccco1 | n | n | n | n | 4.8 | 15 | 15 | n
COC(=O)N1N=C(c2ccc(Br)cc2)CC1(O)C(F)(F)F (centres undefined) | 1.6 | n | n | n | n | 14 | 11 | n
Cc1cc(S(=O)(=O)Nc2ccc(C(=O)NCC3(N(C)C)CCCCC3)cc2)ccc1F | n | n | n | n | n | n | x | x
COc1ccccc1CC(=O)NC1CCCCCC1 | n | n | n | n | n | 13 | n | n
O=C(O)C(=O)/C(=C\c1ccc([N+](=O)[O-])cc1)c1ccc2ccccc2n1 | n | n | n | n | n | 22 | 18 | n
COc1ccccc1CCNC(=O)CSc1nc2c([nH]1)c(=O)n(C)c(=O)n2C | n | n | x | n | x | n | x | x
Cc1ccc(NC(=O)c2ccccc2)cc1 | n | n | n | n | n | 14 | 17 | n
O=S1(=O)c2ccc(Br)cc2OC[C@@H](Cc2ccccc2)N1Cc1cn(CCC2OCCCO2)nn1 | n | n | x | n | x | n | x | x
Cc1ccc(-n2c(Cc3cccn3C)nnc2SCC(=O)NCc2ccco2)cc1 | n | n | n | n | n | n | x | x
C/C(=N\Nc1ccccc1)c1c(O)cc(C)oc1=O | n | n | n | n | n | n | x | x
COc1cc(SC)ccc1C(=O)Nc1ccc2ncccc2c1 | 2.4 | n | n | n | n | 15 | 17 | n
CC(C)(C)c1ccc(S(=O)(=O)N2CCCC(C(=O)N3CCN(Cc4ccccc4)CC3)C2)cc1 (centres undefined) | n | n | x | n | x | n | x | x
SMILES | ssDAF-12 act | DAX1 inh-1 | PolyA inhibitor | hcDAF-12 act | DAX1 inh-2 | hgDAF-12 ag | hgDAF12 ag | LXR ag 2
O=C(Cn1c(=O)c(=O)n(Cc2ccccc2)c2ccc(Cl)cc21)Nc1cccc(F)c1 | n | n | n | n | n | 26 | n | n
Cc1ccc(NC(=O)c2cc(F)c(F)cc2Cl)nc1 | n | n | n | n | n | 17 | 11 | n
O=C(Nc1ccc(Br)cn1)c1ccc(Cl)s1 | n | n | n | n | n | 15 | 14 | n
Cc1ncc(CO)c(CNc2ccc(-c3nc4ccccc4[nH]3)cc2)c1O | n | n | n | n | n | 16 | 13 | n
O=C(COc1ccc(Cl)cc1Cl)Nc1cccnc1 | n | n | n | n | n | 15 | 14 | n
COc1cc(CN2CCNC(=O)C2CC(=O)N(C)CCC2CCOCC2)cc(OC)c1 (centres undefined) | n | n | n | n | n | n | x | x
Cc1nc(NC(=O)c2ccccc2)sc1C | 1.0 | n | n | n | n | 14 | 16 | n
O=C(Nc1cccc(Cl)c1)Nc1nnc([C@@H]2C[C@H](O)[C@@H](CO)O2)s1 | n | n | x | n | x | 16 | n | n
CCOc1ccc2nc(NC(=O)COC)sc2c1 | n | 4.5 | n | n | n | 14 | 16 | n
CCN(Cc1ccccc1)S(=O)(=O)c1c(C)[nH]c(C)c1C(=O)N1CCCCC1 | n | n | n | n | n | n | x | x
CC(C)(C)C1=Nn2c(nnc2-c2ccc(C(C)(C)C)cc2)SC1 | n | n | x | n | x | n | x | x
CC1=NN(c2ccccc2)C(=O)C1N=Nc1ccc(N)cc1 (centres undefined) | n | n | n | n | n | n | x | x
COc1cc(SC)ccc1C(=O)Nc1cccc(C)n1 | n | 4.0 | n | n | n | 16 | 12 | n
CCCCN1CC(COCc2ccccc2)Oc2cccc(Oc3ccc(SC)c(C)c3)c2S1(=O)=O (centres undefined) | n | n | x | n | x | n | x | x
CCc1ccn2cc(-c3cc(-c4ccccc4)no3)nc2c1 | n | n | n | n | n | n | x | x
CN(C)c1nc(-c2ccccc2)ns1 | n | n | n | n | n | n | x | x
Cc1occc1C(=O)Nc1ccc2c(c1)CCC2 | n | 3.9 | n | n | n | 15 | 15 | n
COC(=O)CN1CCN(C(=O)c2csc3ccccc23)CC1 | n | n | x | n | x | n | x | x
CCN(CC)c1ccc(/C=N/NC(=O)c2ccoc2C)cc1 | n | n | n | n | n | 17 | 19 | n
Cc1cccc(N2C(=O)C=CC2=O)c1 | n | n | x | n | n | n | x | x
